# The source made the active and inactive calls. Cut-off read from the data, not from the text of the source: active = fold change permeability below about 0.7 or above about 1.3; inactive = in between.
# Experiment: modulators of brain endothelial barrier permeability, primary screen, cell-based, FITC-avidin fluorescence, HTS (AID 1963498); note: test concentration not given here
# Details: actives lie on both sides
row,Compound,fold change permeability
1,NCCCCN=C(N)N,1.3 (active)
2,CC(C)Cc1ccc([C@H](C)C(=O)O)cc1,2.3 (active)
3,NC(=O)C(=O)O,0.8 (inactive)
4,CC(C)(C)c1ccc(/C=C/C(=O)Nc2ccc3c(c2)OCCO3)cc1,2 (active)
5,c1cnc2c(c1)ccc1cccnc12,1.2 (inactive)
6,C[C@H](NC[C@H](O)CP(=O)(O)Cc1ccccc1)c1ccc(Cl)c(Cl)c1,1.1 (inactive)
7,O=C1NC(=O)C(c2ccccc2[N+](=O)[O-])=C1Nc1ccc(O)c(Cl)c1,1.4 (active)
8,Cc1cccc(-c2[nH]ncc2-c2ccc3ncccc3n2)n1,0.7 (active)
9,CN1CCN(CCCN2c3ccccc3Sc3ccc(Cl)cc32)CC1,1 (inactive)
10,NCCCNCCCCNCCCN,1.6 (active)
11,CC(C(=O)O)c1ccc(CC2CCCC2=O)cc1 (stereo not drawn),1.5 (active)
12,NC1(C(=O)O)CC1,0.9 (inactive)
13,O=c1[nH]c2cc([N+](=O)[O-])c([N+](=O)[O-])cc2[nH]c1=O,1.2 (inactive)
14,CNC(=O)c1c(F)cccc1Nc1nc(Nc2cc3c(cc2OC)CCN3C(=O)CN(C)C)nc2[nH]ccc12,1.6 (active)
15,CN(C)C(=O)/N=N/C(=O)N(C)C,1 (inactive)
16,C[C@]12CC[C@@H]3c4ccc(O)cc4CC[C@H]3[C@@H]1CC[C@@H]2O,1 (inactive)
17,CC(=O)[C@H]1CCC2C3CC=C4C[C@@H](OS(=O)(=O)O)CC[C@]4(C)C3CC[C@@]21C (stereo partly drawn),1 (inactive)
18,Cn1c(CNc2ccc(C(=N)N)cc2)nc2cc(C(=O)N(CCC(=O)O)c3ccccn3)ccc21,1.1 (inactive)

# Reference: PubChem BioAssay
